Screens deposited in PubChem BioAssay by Johns Hopkins Ion Channel Center.
KCNQ2 inh: inhibitors of rat KCNQ2 potassium channel; O88943; B-score at 10 µM; CHO-K1 KCNQ2, FluxOR thallium flux, 20 min; stronger effect = lower value; hit rate 1.1% among 310,000;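 active means fluorescence ratio B-score at most minus 3 library SDs, with starting brightness B-score within 2 library SDs, cut at about -5.5 in these data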
Target sequence (O88943 whole entry, looked up): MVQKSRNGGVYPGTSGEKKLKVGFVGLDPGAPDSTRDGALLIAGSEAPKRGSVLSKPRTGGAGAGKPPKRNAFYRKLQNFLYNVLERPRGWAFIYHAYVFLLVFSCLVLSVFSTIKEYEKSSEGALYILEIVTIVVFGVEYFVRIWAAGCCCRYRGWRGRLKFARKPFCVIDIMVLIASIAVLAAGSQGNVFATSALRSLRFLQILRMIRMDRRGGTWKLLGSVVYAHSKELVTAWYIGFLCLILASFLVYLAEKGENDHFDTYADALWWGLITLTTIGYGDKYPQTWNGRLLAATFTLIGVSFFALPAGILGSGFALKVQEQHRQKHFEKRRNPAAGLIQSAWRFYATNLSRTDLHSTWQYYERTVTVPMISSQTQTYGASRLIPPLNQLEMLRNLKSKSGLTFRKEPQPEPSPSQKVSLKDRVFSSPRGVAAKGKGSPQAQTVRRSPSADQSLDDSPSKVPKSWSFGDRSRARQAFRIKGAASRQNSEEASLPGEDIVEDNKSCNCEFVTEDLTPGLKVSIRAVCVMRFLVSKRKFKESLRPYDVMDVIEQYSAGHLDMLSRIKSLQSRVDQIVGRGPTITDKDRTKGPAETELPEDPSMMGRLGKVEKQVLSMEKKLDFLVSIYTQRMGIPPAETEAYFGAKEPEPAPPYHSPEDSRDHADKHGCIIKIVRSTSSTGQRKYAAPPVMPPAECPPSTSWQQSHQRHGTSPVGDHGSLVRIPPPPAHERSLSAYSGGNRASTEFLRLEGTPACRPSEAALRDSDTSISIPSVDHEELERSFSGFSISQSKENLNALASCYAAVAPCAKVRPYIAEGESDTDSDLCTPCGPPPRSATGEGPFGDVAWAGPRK
KCNQ2 pot: enhances the rat KCNQ2 potassium channel. B-score at 10 µM. CHO-K1 KCNQ2, FluxOR thallium flux fluorescence; stronger effect = higher value. O88943. hit rate 0.54% among 310,000;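 active means fluorescence ratio B-score at least 3 SD of library B-scores, with initial fluorescence B-score within 3 of them, cut at about 5.3 in these data; same plate scores as AID 2156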;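 further: B-score of peak minus minimum over baseline fluorescence ratio after K+ and Tl+ stimulus; positive B-score means potentiation of KCNQ2 with more thallium influx and brighter signal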
Each line names hits and unclear results; the compound was inactive in the other large screens. The list is not random: actives were taken first. Their share in the collection is about 1.6%.

Cc1ccc(S(=O)(=O)C/N=C(/NC(=S)N(c2ccccc2)c2ccccc2)c2ccccc2)cc1	KCNQ2 inh -5.9
CCC1(c2ccccc2)C(=O)N(C(=O)OC(C)(C)C)N1C(=O)OC(C)(C)C (stereo not given)	KCNQ2 inh -6.5
O=C(Nc1ncc([N+](=O)[O-])s1)c1cccc([N+](=O)[O-])c1	none
COc1ccc(C(=O)Nc2ccccc2N2CCCC2)cc1S(=O)(=O)N1CCOCC1	none (no result: KCNQ2 pot)
CCCCOc1ccc(C(=O)N/C(=C\c2cccc([N+](=O)[O-])c2)C(=O)OC(C)C)cc1	KCNQ2 inh -6.05
Cc1sc2nc(-c3ccccn3)[nH]c(=O)c2c1-c1ccccc1	KCNQ2 pot 12.8
COc1ccc(NC(=O)/C(Cl)=C(/Cl)S(=O)(=O)Cc2ccc(C)cc2)cn1	KCNQ2 pot 5.4
CCCCCCOC(=O)C(C#N)c1nc2ccccc2nc1N1CCN(C)CC1 (stereo not given)	KCNQ2 inh -5.7
Cc1ccc(OCCC(=O)OCC(=O)N2CCN(S(=O)(=O)c3ccc(C)cc3)CC2)cc1	none
COc1ccc(CCN(C)C(=O)Cc2ccc(-c3ccccc3)cc2)cc1OC	none (no result: KCNQ2 pot)
S=C(Nc1ccccc1Cl)N1CCCC(c2ccccc2)=N1	KCNQ2 inh -6.51
CC(CCc1ccccc1)NC(=O)CN1CCc2ccccc2C1 (stereo not given)	KCNQ2 inh -5.8
CCOC(=O)/C(=C\c1ccc(Cl)cc1)c1nc2sc(C)c(C)c2c(=O)[nH]1	KCNQ2 inh -6.9
COc1ccc(Br)cc1/C=N/Nc1cccc(C(=O)O)c1	none
O=C(Cc1ccc(Br)cc1)NCCc1ccc(F)cc1	none
Cc1ccc(Cl)cc1N1CCN(C(=O)C(C)n2ncn3cccc3c2=O)CC1 (stereo not given)	KCNQ2 inh -5.8
O=C(O)c1cc(S(=O)(=O)N2CCN(C(c3ccccc3)c3ccccc3)CC2)ccc1Cl	none
CCN(CC)C(=O)/C(=C/c1ccc2c(c1)OCO2)NC(=O)c1ccc(Br)cc1	KCNQ2 inh -5.9
COc1ccc(/C=C2/SC(=S)N(NS(=O)(=O)c3ccc(C)cc3)C2=O)cc1	none
Cc1ccc(NC2CCCN(C(=O)c3cccc(-c4ncc[nH]4)c3)C2)cc1C (stereo not given)	none
O=c1c2cc(Cl)ccc2nc(-c2ccccc2Cl)n1O	none
COc1ccc(S(=O)(=O)N(NC2=NS(=O)(=O)c3ccccc32)C(=O)C(C)C)cc1	none
Cc1nc2ccccc2c(=O)n1/N=C/c1cccs1	none (no result: KCNQ2 pot)
CC1CCC(C(C)C)C(OC(=O)CSc2nccc(=O)[nH]2)C1 (stereo not given)	none (no result: KCNQ2 pot)
Cc1ccnc(NC(=O)C2CC(=O)N(Cc3ccccc3)C2)c1 (stereo not given)	none
CC(C)(C)c1cc(CP(=O)(c2ccccc2)c2ccccc2)cc(C(C)(C)C)c1O	KCNQ2 inh -5.71
C[Si](C)(C)n1ccnc1	none
CC(C)(C)c1ccc(C(=O)C2CCCN(C(=O)CCn3cncn3)C2)cc1 (stereo not given)	none
CCc1nc2ccccc2c(C(=O)OCCN2C(=O)c3ccccc3C2=O)c1C	KCNQ2 inh -9.6
O=C1N(Cc2cccnc2)C[C@@H]2C[C@@H](c3ccc4nsnc4c3)N3CCC[C@@]123	none (no result: KCNQ2 pot)
O=C1COc2ccc(N3C(=O)C=CC3=O)cc2N1	none (no result: KCNQ2 pot)
Cc1cccc(NC(=O)c2ccc(C3SCC(=O)N3CCc3ccccc3)cc2)c1C (stereo not given)	none (no result: KCNQ2 pot)
COc1cccc(N(C(=O)c2snc(C(N)=O)c2N)C(C(=O)NCC2CCCO2)c2ccc3ncccc3c2)c1 (stereo not given)	none
COc1cccc(-c2cc3nc4c(c(NCC(C)(C)CN(C)C)n3n2)CCCC4)c1	KCNQ2 inh -7.7
CC(C)c1nnc(NC(=O)CCC2CCCCC2)s1	none
CC1(C)C(c2ccccc2)=NC(c2ccc(Br)cc2)N1O (stereo not given)	none (no result: KCNQ2 pot)
Cc1cc(C)c2nc(N3CCC(C(=O)NCC4CCCO4)CC3)sc2c1 (stereo not given)	none (no result: KCNQ2 pot)
Cc1ccc2c(C)c(C(=O)NCCN3CCOC3=O)oc2c1C	KCNQ2 pot 5.47
CC(NC(=O)c1ccco1)C(=O)N1CCCCC1 (stereo not given)	none
COc1cc(/C=C(\NC(=O)c2ccccc2)C(=O)NC(C(=O)O)c2ccccc2)cc(OC)c1OC (stereo not given)	none (no result: KCNQ2 pot)
Cc1c(NC(=O)C(C)OC(=O)c2ccc(Br)o2)c(=O)n(-c2ccccc2)n1C (stereo not given)	none
Cc1nnc(SCC(=O)Nc2nc(-c3ccc(F)cc3)cs2)[nH]c1=O	none (no result: KCNQ2 pot)
CCCCc1ccc(N=N/C(C(=O)Nc2cc(OC)c(NC(C)=O)cc2OC)=C(/C)O)cc1	none
Cc1cccc(-c2nc(NCCCN3CCOCC3)c3ccccc3n2)c1	KCNQ2 inh -5.92
CS(=O)(=O)c1ccc(-n2nnc3ccccc32)c([N+](=O)[O-])c1	none (no result: KCNQ2 pot)
NC(=NCCc1c[nH]c2ccccc12)NC(=O)c1ccc(Cl)cc1	KCNQ2 inh -5.7
O=C(CC1SC(N2CCCC2)=NC1=O)Nc1ccc(C(=O)N2CCN(c3cccc(Cl)c3)CC2)cc1 (stereo not given)	none
COc1ccc(-c2oc3c(CC=C(C)C)c(O[C@@H]4O[C@H](CO)[C@@H](O)[C@H](O)[C@H]4O)cc(O)c3c(=O)c2O[C@@H]2O[C@@H](C)[C@H](O)[C@@H](O)[C@H]2O)cc1	none (no result: KCNQ2 pot)
O=C(NNC(=O)C1CCN(S(=O)(=O)c2ccc(Cl)cc2)CC1)c1ccccc1O	none (no result: KCNQ2 pot)
CC1CCCCC1NC(=O)CCCn1c(=S)[nH]c2ccccc2c1=O (stereo not given)	none
CCN1CCN(S(=O)(=O)c2ccc(C(C)(C)C)cc2)CC1	none (no result: KCNQ2 pot)
O=S(=O)(N/N=C/c1ccc(Cl)cc1)c1ccc(Cc2ncc(C(F)(F)F)cc2Cl)s1	KCNQ2 inh -6.2
COc1ccccc1NC(=O)N1CCCC(c2nc3c(nnn3Cc3ccc(C)cc3)c(=O)[nH]2)C1 (stereo not given)	KCNQ2 inh -6.2
CCc1nc(N(CC)CC)c2oc3ccccc3c2n1	none (no result: KCNQ2 pot)
Cc1cc(C)c2nc(N3CCC(C(=O)NCCCN4CCCCC4)CC3)sc2c1	KCNQ2 inh -6.5
CCCCn1c(N)c(N(CCC(C)C)C(=O)CN2C(=O)C3CCCCC3C2=O)c(=O)[nH]c1=O (stereo not given)	none (no result: KCNQ2 pot)
CCN(CC)S(=O)(=O)c1cc(C(=O)OCC(=O)NC2CCCc3ccccc32)ccc1C (stereo not given)	KCNQ2 inh -7.7
Cc1cc(OCC(=O)N2CCc3ccccc3C2)c2c(-c3ccccc3)cc(=O)oc2c1	KCNQ2 inh -7.5
COc1ccccc1OCC(=O)NNC(=O)c1c(-c2ccccc2Cl)noc1C	none
CCNC(=S)N/N=C1\C(=O)c2cccc3cccc1c23	none
S=c1nc(C2CCCCC2)[nH]c2ccccc12	none (no result: KCNQ2 pot)
c1ccc(-c2ccccc2OCCN2CCCC2)cc1	none (no result: KCNQ2 pot)
Cc1cc(S(=O)(=O)NCc2ccc(N3CCN(C)CC3)cc2)c(C)s1	none
CCOc1ccccc1CNC(=O)C1CCN(c2nn3c(=O)cc(C)nc3s2)CC1	none (no result: KCNQ2 pot)
COC(=O)c1ccccc1S(=O)(=O)N1CCCC(c2nc3c(nnn3Cc3ccc(C)cc3)c(=O)[nH]2)C1 (stereo not given)	none (no result: KCNQ2 pot)
CN(C)c1ncc(C2=C(Cl)C(=O)C(N3CCCC3)=C(Cl)C2=O)s1	KCNQ2 inh -8.6
O=C(CSc1nnc(Cc2cccs2)n1C1CCCCC1)N1CCCc2ccccc21	KCNQ2 inh -6.45
CCCN(CC(=O)Nc1ccccc1OC)C(=O)CCNC(=O)c1ccccc1OC	none (no result: KCNQ2 pot)
O=C(N=C1SC2CS(=O)(=O)CC2N1c1ccc(Cl)c(Cl)c1)C1CCCO1 (stereo not given)	none
CCn1cnc2c1c(=O)n(CC(=O)OC)c(=O)n2Cc1ccccc1	none
COc1cc(OC)cc(C(=O)N[C@H](C(=O)Nc2cc(F)ccc2C)C(C)C)c1	none (no result: KCNQ2 pot)
COc1cccc(NC(=O)Cn2cc3c(n2)CCCCC3)c1	KCNQ2 inh -6.5
Cn1c(COc2ccc([N+](=O)[O-])cc2)nnc1SCC(=O)NCC1CCCO1 (stereo not given)	none (no result: KCNQ2 pot)
O=C(/C=C/c1cccs1)N1CCC2(CC1)Oc1ccc(Cl)cc1C(=O)C21CC(c2cccnc2)=NO1 (stereo not given)	KCNQ2 inh -6.8
Cc1ccc(N=Cc2c(O)n(-c3cc(Cl)ccc3N3CCOCC3)c(=O)c3ccccc23)cc1C	none (no result: KCNQ2 pot)
C=CCN(C(=O)CNC(=O)c1cccs1)C(C(=O)NC(C)(C)C)c1ccccc1 (stereo not given)	none (no result: KCNQ2 pot)
